# Measurements published in PubChem BioAssay (NCATS).
# Unmarked numbers belong to inactive results. Inconclusive results are not listed. Entries that show only a call come without a potency. Active and inactive are the calls of the source. Calls follow the shape of the dose curve; as a rule, active = well fitted curve in the direction sought with a large enough effect; inconclusive = small, poorly fitted or top-dose-only effect, or another doubt; inactive = no such curve, though single readings can be large; an effect the other way counts as inactive or inconclusive.
# Tests used:
# [1] = test system: Zika virus NS2B-NS3 protease (linked construct); assay: Primary screen NINDS Rhodamine qHTS for Zika virus inhibitors (AID 1347160); also: nearly all actives have a fitted effect of over 55% in size; also: potency is read from the fitted curve at half-maximal effect
# Method in brief: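 Single-chain NS2B-NS3 protease, 25 nM, pH 8.0; compounds preincubated 15 min. Activity: Rhodamine110 release from 1.5 microM substrate over 15 min, room temperature, data fitted to 4-parameter Hill.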
# [2] = HPAF-II Cancer Cell Toxicity qHTS against the NCATS CANVASS Library (AID 1347346); also: nearly all actives have a fitted effect of over 55% in size; also: potency is read from the fitted curve at half-maximal effect
# Method in brief: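 1000 HPAF-II cells/well; 4 h pre-incubation; 11-pnt compound titration; 72 h, 37 degrees C/5% CO2; CellTiter-Glo, 15 min RT; luminescence read.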
# [3] = U-118MG Cancer Cell Toxicity qHTS against the NCATS CANVASS Library (AID 1347351); also: potency is read from the fitted curve at half-maximal effect
# Method in brief: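 Step one: seed 1000 cells per well. Step two: incubate 4 h. Step three: add test compounds in 11 concentrations. Step four: culture 72 h, then add CellTiter-Glo and record luminescence after 15min.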
# [4] = COV-362 Cancer Cell Toxicity qHTS against the NCATS CANVASS Library (AID 1347352); also: potency is read from the fitted curve at half-maximal effect
# Method in brief: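 1000 cells/well, 4 h pre-incubation 37 °C/5% CO2; 11-pnt titration; 72 h; CellTiter-Glo 15 min RT, luminescence.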
# [5] = HPAF-II 24hr Apoptosis Induction qHTS against the NCATS CANVASS Library (AID 1347356)
# Method in brief: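 500 HPAF-II cells/well; compounds in 11-pnt qHTS; 24 h, 37 C/5% CO2; Caspase-Glo 3/7 added, 15 min RT dark; luminescence read. Doxorubicin control.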
# [6] = HEK293 18hr Apoptosis Induction qHTS against the NCATS CANVASS Library (AID 1347357)
# Method in brief: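 HEK293 cells (500/well, DMEM + 10% FBS) treated with an 11-point series for 18 h at 37 degrees C. Caspase-3/7 activity read by Caspase-Glo luminescence after 15 min at room temperature.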
# [7] = HEK293 24hr Apoptosis Induction qHTS against the NCATS CANVASS Library (AID 1347359)
# Method in brief: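 HEK293 cells (500/well, DMEM + 10% FBS) were exposed to compounds in an 11-point series for 24 hours at 37 degrees C, then caspase-3/7 activity was read by Caspase-Glo DEVD luciferase luminescence after 15 min.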
# [8] = HEK293 12hr Apoptosis Induction qHTS against the NCATS CANVASS Library (AID 1347361)
# Method in brief: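 HEK293 cells (500/well) were exposed to an 11-point qHTS concentration series for 12 hours at 37 degrees C. Caspase-3/7 activity was then read by DEVD-substrate luciferase luminescence after 15 min at room temperature.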
# [9] = molecular target: Luciferin 4-monooxygenase (Photinus pyralis) (UniProt P08659); assay: Firefly luciferase counterscreen qHTS: Assay Interference Panel against the NCATS CANVASS Library (AID 1347363); also: series mostly up to about 57 µM
# Luciferin 4-monooxygenase (Photinus pyralis), sequence (P08659 whole entry, looked up): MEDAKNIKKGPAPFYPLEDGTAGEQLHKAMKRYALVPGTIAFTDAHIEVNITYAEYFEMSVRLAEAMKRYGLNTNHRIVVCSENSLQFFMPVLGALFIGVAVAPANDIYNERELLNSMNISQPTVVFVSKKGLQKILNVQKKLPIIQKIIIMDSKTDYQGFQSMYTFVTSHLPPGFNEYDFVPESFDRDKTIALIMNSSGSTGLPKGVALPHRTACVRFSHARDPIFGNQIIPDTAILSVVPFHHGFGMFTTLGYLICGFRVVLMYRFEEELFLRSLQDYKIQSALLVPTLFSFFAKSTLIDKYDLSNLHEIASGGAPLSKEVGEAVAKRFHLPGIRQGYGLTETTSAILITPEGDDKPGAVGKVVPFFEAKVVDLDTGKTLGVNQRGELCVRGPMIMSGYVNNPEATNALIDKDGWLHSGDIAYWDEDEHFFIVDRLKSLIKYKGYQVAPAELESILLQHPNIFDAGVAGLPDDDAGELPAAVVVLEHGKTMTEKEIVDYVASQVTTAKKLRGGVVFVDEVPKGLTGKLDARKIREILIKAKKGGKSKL
# Method in brief: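 Purified P. pyralis luciferase was added to compounds (11-point series) preincubated 15 min at room temperature with substrate containing 0.013 mM D-luciferin and 0.013 mM ATP; luminescence was read after 5 min.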
# [10] = KB-3-1 Cancer Cell Toxicity qHTS against the NCATS CANVASS Library (AID 1347366); also: nearly all actives have a fitted effect of over 75% in size; also: potency is read from the fitted curve at half-maximal effect
# Method in brief: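 KB-3-1 cells (500/well) in DMEM with 10% FBS were exposed to compounds for 72 h at 37C. Viability was read by CellTiter-Glo luminescence.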
# [11] = qHTS for ATAD5 Agonist screened against the NCATS CANVASS Library (AID 1347367);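 also: luciferase reporter driven by ATAD5 which rises upon DNA damage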
# Method in brief: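 Luciferase reporter under ATAD5 control, stably integrated in HEK293T cells (2000/well). Compounds (11 points) incubated 16 h at 37C; viability read first by CellTiter-Fluor, then luminescence reporting ATAD5 activation. MMS positive control.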
# [12] = MCF7 Cancer Cell Toxicity qHTS against the NCATS CANVASS Library (AID 1347369)
# Method in brief: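 MCF7 cells (500/well) were exposed 72 h at 37 °C to compounds in an 11-point series. Viability was read as ATP content by CellTiterGlo luminescence.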
# [13] = qHTS for ATAD5 Antagonist screened against the NCATS CANVASS Library (AID 1347370); also: nearly all actives have a fitted effect of over 65% in size; also: potency is read from the fitted curve at half-maximal effect
# Method in brief: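 HEK293T-ATAD5 luc reporter, 2000 cells/well; 5hr attach; cpd + 10 uM 5-FUrd; 16hr 37C, 5% CO2. Readouts: CellTiter-Fluor fluorescence (1hr), then Amplite luciferase luminescence (30min RT).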
# [14] = J3T Cancer Cell Toxicity qHTS against the NCATS CANVASS Library (AID 1347371); also: potency is read from the fitted curve at half-maximal effect
# Method in brief: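 Dog glioma J3T, 500 cells/well; cpd 11-pt qHTS; 72 hr, 37C/5% CO2; CellTiterGlo ATP luminescence readout.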
# [15] = molecular target: Nuclear receptor subfamily 1 group I member 3 (Homo sapiens) (UniProt Q14994); assay: qHTS for Constitutive Androstane Receptor (CAR) Agonist screened against the NCATS CANVASS Library (AID 1347373);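 also: every well also contained 1.5 µM PK11195 alongside the test compound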
# Nuclear receptor subfamily 1 group I member 3 (Homo sapiens), sequence (Q14994 whole entry, looked up): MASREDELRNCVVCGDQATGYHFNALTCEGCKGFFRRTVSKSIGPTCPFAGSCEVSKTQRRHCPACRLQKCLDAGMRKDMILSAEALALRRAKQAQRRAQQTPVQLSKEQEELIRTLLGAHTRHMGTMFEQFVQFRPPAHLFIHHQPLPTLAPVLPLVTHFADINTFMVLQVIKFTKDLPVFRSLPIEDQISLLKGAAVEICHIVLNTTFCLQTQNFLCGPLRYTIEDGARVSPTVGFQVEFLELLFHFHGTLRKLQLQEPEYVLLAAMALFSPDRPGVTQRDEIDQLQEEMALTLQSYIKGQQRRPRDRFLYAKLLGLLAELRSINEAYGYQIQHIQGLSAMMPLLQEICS
# Method in brief: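 Luciferase read-out (ONE-Glo, 30 min RT) of CYP2B6-2.2kb promoter activity in double-stable HepG2-hCAR cells after 24hr compound exposure with 1.5uM PK11195 present; viability measured first by CellTiter-Fluor.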
# [16] = 10-beta competent E. coli microbial cell viability qHTS against the NCATS CANVASS Library (AID 1347376); also: series mostly up to about 46 µM
# Method in brief: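 Luminescence from BacTiter-Glo ATP detection served as the viability read-out; bacteria (0.2 OD) had been incubated overnight at 37C with pin-transferred compounds at 11 concentrations.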
# [17] = qHTS for Inflammasome Signaling Inhibitors: IL-1-beta AlphaLISA screen against the NCATS CANVASS Library (AID 1347379);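 also: human THP-1 cells primed with LPS then triggered with ATP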
# Method in brief: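 THP-1, 1 hr compound pre-incubation, then LPS 250 ng/mL + ATP 1.25 mM (final); 16 hr total with compound; IL-1B AlphaLISA, ex 680/em 615 nm; 11-point qHTS, up to 57.5 uM final.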
# [18] = Inflammasome Signaling qHTS Counterscreen: IL-1-beta AlphaLISA counterscreen against the NCATS CANVASS Library (AID 1347381);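 also: cell-free check with purified IL-1β in medium and no THP-1 cells; series mostly up to about 57 µM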
# Method in brief: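 Here, no cellular stimulation occurs; compounds in an 11-point series meet 4 pg purified IL-1-beta directly. Bead-based AlphaLISA detection follows (1 h acceptor/antibody, then 30 min donor, dark, room temperature), with excitation at 680 nm.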
# [19] = Vero-766 cells viability qHTS against the NCATS CANVASS Library: Counterscreen for Zika virus inhibition assay (AID 1347394); also: series mostly up to about 46 µM; nearly all actives have a fitted effect of over 60% in size
# Method in brief: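 Vero 766 cells (1000/well), without Zika virus, were exposed to compounds for 72 h at 37C. Viability was measured by CellTiter Glo luminescence. Media-only wells served as 100% inhibition.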
# [20] = Viability qHTS for inhibitors of the SERCaMP assay screened against the NCATS CANVASS Library (AID 1347400); also: nearly all actives have a fitted effect of over 70% in size; also: potency is read from the fitted curve at half-maximal effect
# Method in brief: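 CellTiter-Glo luminescence readout after 48 h compound exposure (11-pnt qHTS series) of SH-SY5Y-GLuc SERCaMP MJH297 cells seeded at 1000 cells/well; bortezomib positive control.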
SMILES,Potency [1],Potency [2],Potency [3],Potency [4],outcome [5],Potency [6],Potency [7],Potency [8],Potency [9],Potency [10],Potency [11],Potency [12],Potency [13],Potency [14],outcome [15],outcome [16],Potency [17],outcome [18],Potency [19],Potency [20]
CC1C(=O)C23CCC1C[C@]21O[C@@H]2C(C)(C)C=CC(=O)[C@@]23COC1=O (some centres not stated),31.1 µM (active),inactive,inactive,inactive,inactive,inactive,inactive,inactive,inactive,inactive,inactive,inactive,inactive,inactive,inactive,inactive,inactive,inactive,inactive,inactive
CCC1=C2CCCN3C(=O)O[C@H]([C@H]1OC(C)=O)[C@H]23,inactive,inactive,inactive,inactive,inactive,inactive,inactive,inactive,inactive,inactive,inactive,inactive,inactive,inactive,inactive,inactive,inactive,inactive,inactive,inactive
CCCCCCCCC[C@@H]1C[C@@H]2CC[C@H]3[C@@H](C(=O)OCCCCN=C(N)N)[C@@H](C)N=C(N1)N23,inactive,14.7 µM (active),11.6 µM (active),13 µM (active),inactive,inactive,inactive,inactive,inactive,0.578 µM (active),inactive,–,inactive,11.5 µM (active),inactive,inactive,21.2 µM (active),inactive,inactive,inactive
CC1C(=O)C23CCC1C[C@@]21O[C@H]2C(C)(C)C=CC(=O)[C@@]23COC1=O (some centres not stated),inactive,inactive,inactive,inactive,inactive,inactive,inactive,inactive,inactive,inactive,inactive,inactive,inactive,inactive,inactive,inactive,inactive,inactive,inactive,inactive
C/C(=C\[C@H](C)C(=O)CCCC1CC(=O)NC(=O)C1)[C@@H]1OC(=O)/C=C/CC/C=C/C[C@@H](O)[C@@H]1C,17.5 µM (active),1.49 µM (active),–,–,inactive,inactive,inactive,inactive,inactive,14.8 µM (active),inactive,inactive,2.34 µM (active),2.64 µM (active),inactive,inactive,9.68 µM (active),inactive,inactive,5.38 µM (active)
CC(=O)O[C@H]1CC[C@@]2(C)C(CC[C@]3(C)C2CC=C2C4CC(C)(C)CC[C@]4(C)CC[C@]23C)C1(C)C (some centres not stated),inactive,inactive,inactive,inactive,inactive,inactive,inactive,inactive,inactive,inactive,inactive,inactive,inactive,inactive,inactive,inactive,inactive,inactive,inactive,inactive
